# Reference: the supplement of paper PMC12282887
# ± gives the standard deviation of the averaged measurements.
# Tests used:
# Experiment in all cases: promoter activity interaction Z-score (Lux/OD deviation from empty-vector control); higher = stronger promoter induction by the compound
# [1] = system: E. coli BW25113 acrABp lux reporter
# How it was run: (§1)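 Low-copy luxCDABE promoter reporters were carried by E. coli BW25113, either wild type or lacking one of three genes, grown in 40 µl LB Lennox in 384-well plates at 37°C. Each compound was run at four 1:2 dilutions in biological duplicates, with OD600 and luminescence read every 30 min for 12 h. Integration used 0–8 h for wild type and 1–9 h for deletion strains, and wells under 10% of the median growth value were removed. Luminescence normalised to growth was fitted against a control, and the Z-transformed residual is the score.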
# [2] = system: E. coli BW25113 micFp lux reporter
# How it was run: as §1
# [3] = system: E. coli BW25113 ompFp lux reporter
# How it was run: as §1
# [4] = system: E. coli BW25113 robp lux reporter
# How it was run: as §1
# [5] = system: E. coli BW25113 soxSp lux reporter
# How it was run: as §1
# [6] = system: E. coli BW25113 tolCp lux reporter
# How it was run: as §1
# [7] = 18.1 µg/ml, genetic background: wild type
# [8] = 18.1 µg/ml, genetic background: ΔmarA
# [9] = 18.1 µg/ml, genetic background: Δrob
# [10] = 18.1 µg/ml, genetic background: ΔsoxS
# [11] = 36.3 µg/ml, genetic background: wild type
# [12] = 36.3 µg/ml, genetic background: ΔmarA
# [13] = 36.3 µg/ml, genetic background: Δrob
# [14] = 36.3 µg/ml, genetic background: ΔsoxS
# [15] = 72.6 µg/ml, genetic background: wild type
# [16] = 72.6 µg/ml, genetic background: ΔmarA
# [17] = 72.6 µg/ml, genetic background: Δrob
# [18] = 72.6 µg/ml, genetic background: ΔsoxS
# [19] = 145.1 µg/ml, genetic background: wild type
# [20] = 145.1 µg/ml, genetic background: ΔmarA
# [21] = 145.1 µg/ml, genetic background: Δrob
# [22] = 145.1 µg/ml, genetic background: ΔsoxS
smiles,measurement,setting,value
Oc1cc(O)c2c(c1)O[C@@H](c1ccc(O)c(O)c1)[C@H](O)C2 [Catechin],promoter activity interaction Z-score,[1]; [7],0.118 ± 0.17
same,promoter activity interaction Z-score,[1]; [8],-0.352 ± 0.15
same,promoter activity interaction Z-score,[1]; [9],0.3299 ± 0.003
same,promoter activity interaction Z-score,[1]; [10],-0.306 ± 0.42
same,promoter activity interaction Z-score,[1]; [11],0.149 ± 0.084
same,promoter activity interaction Z-score,[1]; [12],-1.14 ± 0.28
same,promoter activity interaction Z-score,[1]; [13],0.394 ± 0.14
same,promoter activity interaction Z-score,[1]; [14],-0.191 ± 0.27
same,promoter activity interaction Z-score,[1]; [15],-0.243 ± 0.23
same,promoter activity interaction Z-score,[1]; [16],-0.35 ± 0.0073
same,promoter activity interaction Z-score,[1]; [17],0.0378 ± 0.18
same,promoter activity interaction Z-score,[1]; [18],-0.0752 ± 0.23
same,promoter activity interaction Z-score,[1]; [19],-0.205 ± 0.27
same,promoter activity interaction Z-score,[1]; [20],-0.135 ± 0.26
same,promoter activity interaction Z-score,[1]; [21],0.0277 ± 0.083
same,promoter activity interaction Z-score,[1]; [22],-0.364 ± 0.16
same,promoter activity interaction Z-score,[2]; [7],-0.45 ± 0.11
same,promoter activity interaction Z-score,[2]; [8],-0.0948 ± 0.022
same,promoter activity interaction Z-score,[2]; [9],-0.0243 ± 0.03
same,promoter activity interaction Z-score,[2]; [10],-0.43 ± 0.036
same,promoter activity interaction Z-score,[2]; [11],-0.372 ± 0.21
same,promoter activity interaction Z-score,[2]; [12],-0.115 ± 0.1
same,promoter activity interaction Z-score,[2]; [13],-0.0591 ± 0.057
same,promoter activity interaction Z-score,[2]; [14],-0.4729 ± 0.00069
same,promoter activity interaction Z-score,[2]; [15],-0.209 ± 0.095
same,promoter activity interaction Z-score,[2]; [16],-0.0545 ± 0.022
same,promoter activity interaction Z-score,[2]; [17],-0.0723 ± 0.19
same,promoter activity interaction Z-score,[2]; [18],-0.295 ± 0.12
same,promoter activity interaction Z-score,[2]; [19],-0.569 ± 0.15
same,promoter activity interaction Z-score,[2]; [20],-0.0791 ± 0.1
same,promoter activity interaction Z-score,[2]; [21],-0.0881 ± 0.0077
same,promoter activity interaction Z-score,[2]; [22],-0.263 ± 0.028
same,promoter activity interaction Z-score,[3]; [7],0.365 ± 0.41
same,promoter activity interaction Z-score,[3]; [8],-0.591 ± 0.23
same,promoter activity interaction Z-score,[3]; [9],-0.0407 ± 0.17
same,promoter activity interaction Z-score,[3]; [10],-0.757 ± 0.35
same,promoter activity interaction Z-score,[3]; [11],0.374 ± 0.65
same,promoter activity interaction Z-score,[3]; [12],-0.588 ± 0.15
same,promoter activity interaction Z-score,[3]; [13],0.0282 ± 0.096
same,promoter activity interaction Z-score,[3]; [14],-0.571 ± 0.38
same,promoter activity interaction Z-score,[3]; [15],0.326 ± 0.55
same,promoter activity interaction Z-score,[3]; [16],-0.202 ± 0.48
same,promoter activity interaction Z-score,[3]; [17],-0.391 ± 0.39
same,promoter activity interaction Z-score,[3]; [18],-0.391 ± 0.094
same,promoter activity interaction Z-score,[3]; [19],-0.0294 ± 0.93
same,promoter activity interaction Z-score,[3]; [20],-0.395 ± 0.18
same,promoter activity interaction Z-score,[3]; [21],0.079 ± 0.47
same,promoter activity interaction Z-score,[3]; [22],-0.14 ± 0.27
same,promoter activity interaction Z-score,[4]; [7],1.06 ± 0.79
same,promoter activity interaction Z-score,[4]; [8],-0.456 ± 0.041
same,promoter activity interaction Z-score,[4]; [9],0.533 ± 0.081
same,promoter activity interaction Z-score,[4]; [10],0.443 ± 0.12
same,promoter activity interaction Z-score,[4]; [11],0.0214 ± 0.94
same,promoter activity interaction Z-score,[4]; [12],-0.758 ± 0.23
same,promoter activity interaction Z-score,[4]; [13],0.0934 ± 0.32
same,promoter activity interaction Z-score,[4]; [14],0.783 ± 1.1
same,promoter activity interaction Z-score,[4]; [15],0.124 ± 0.48
same,promoter activity interaction Z-score,[4]; [16],-0.279 ± 0.31
same,promoter activity interaction Z-score,[4]; [17],-0.125 ± 0.14
same,promoter activity interaction Z-score,[4]; [18],-0.0104 ± 0.026
same,promoter activity interaction Z-score,[4]; [19],0.00344 ± 0.46
same,promoter activity interaction Z-score,[4]; [20],0.234 ± 0.22
same,promoter activity interaction Z-score,[4]; [21],-0.253 ± 0.025
same,promoter activity interaction Z-score,[4]; [22],0.154 ± 0.41
same,promoter activity interaction Z-score,[5]; [7],-0.0785 ± 0.09
same,promoter activity interaction Z-score,[5]; [8],0.187 ± 0.029
same,promoter activity interaction Z-score,[5]; [9],0.051 ± 0.17
same,promoter activity interaction Z-score,[5]; [10],-0.175 ± 0.061
same,promoter activity interaction Z-score,[5]; [11],-0.0143 ± 0.021
same,promoter activity interaction Z-score,[5]; [12],0.127 ± 0.097
same,promoter activity interaction Z-score,[5]; [13],0.055 ± 0.095
same,promoter activity interaction Z-score,[5]; [14],-0.0693 ± 0.098
same,promoter activity interaction Z-score,[5]; [15],-0.0515 ± 0.13
same,promoter activity interaction Z-score,[5]; [16],0.0702 ± 0.24
same,promoter activity interaction Z-score,[5]; [17],0.012 ± 0.11
same,promoter activity interaction Z-score,[5]; [18],-0.155 ± 0.42
same,promoter activity interaction Z-score,[5]; [19],-0.342 ± 0.028
same,promoter activity interaction Z-score,[5]; [20],-0.0381 ± 0.14
same,promoter activity interaction Z-score,[5]; [21],-0.122 ± 0.12
same,promoter activity interaction Z-score,[5]; [22],-0.346 ± 0.37
same,promoter activity interaction Z-score,[6]; [7],0.35 ± 1.1
same,promoter activity interaction Z-score,[6]; [8],0.209 ± 0.5
same,promoter activity interaction Z-score,[6]; [9],0.0748 ± 1.2
same,promoter activity interaction Z-score,[6]; [10],-0.253 ± 0.35
same,promoter activity interaction Z-score,[6]; [11],-0.149 ± 0.74
same,promoter activity interaction Z-score,[6]; [12],-0.0811 ± 0.12
same,promoter activity interaction Z-score,[6]; [13],0.0597 ± 0.79
same,promoter activity interaction Z-score,[6]; [14],-0.531 ± 0.23
same,promoter activity interaction Z-score,[6]; [15],-0.323 ± 0.58
same,promoter activity interaction Z-score,[6]; [16],0.371 ± 0.19
same,promoter activity interaction Z-score,[6]; [17],-0.107 ± 0.25
same,promoter activity interaction Z-score,[6]; [18],-0.249 ± 0.24
same,promoter activity interaction Z-score,[6]; [19],-0.897 ± 0.36
same,promoter activity interaction Z-score,[6]; [20],0.397 ± 0.58
same,promoter activity interaction Z-score,[6]; [21],0.104 ± 0.68
same,promoter activity interaction Z-score,[6]; [22],0.637 ± 0.9
